Results: PubChem BioAssay AID1259421 (Broad Institute, 2018)
Values joined by “and” are separate entries in the source; they are usually repeats but may differ in a detail not shown here. Equal values may be shown once. Screen size: about 6,400 compounds; about 610 (9.5%) were called active. This is one part of a sample in which actives are shown more often than they occur. Cut-off read from the data, not from the text of the source: active = activity change below about -70%; inconclusive = no clear call, values can overlap the other calls; inactive = above that. Some structures have more than one record in an assay (separate samples or runs), and their calls can disagree.

assay: T. gondii ME49Luc in HeLa cells, luciferase assay, 72 h, no IFN-y (AID 1259421); conditions: stronger effect = lower value, concentration not given here

| Molecule | activity change, negative = inhibition |
| --- | --- |
| c1ccc(CNc2nc(NCc3ccccc3)c3ccccc3n2)cc1 | -83.6% (active) |
| C[C@@H]1CC[C@@]2(OC1)O[C@H]1C[C@H]3[C@@H]4CC=C5C[C@@H](O)CC[C@]5(C)[C@H]4CC[C@]3(C)[C@H]1[C@@H]2C | 6.17% (inactive) |
| CC(C)c1c(C(=O)Nc2ccccc2)c(-c2ccccc2)c(-c2ccc(F)cc2)n1CC[C@@H](O)C[C@@H](O)CC(=O)O | 9.33% (inactive) |
| CCOC(=O)c1cnc2oc3ccc(O)cc3c2c1-c1ccccc1 | 6.27% (inactive) |
| O=C(O)c1ccc2nc(-c3cc(Cl)cc(Cl)c3)oc2c1 | 84.3% (inactive) |
| CN1CCN(C2Cc3ccccc3Sc3ccc(Cl)cc32)CC1 (centres undefined) | 7.98% (inactive) |
| COc1ccc2cc1Oc1ccc(cc1)C[C@H]1c3cc(c(OC)cc3CCN1C)Oc1c(OC)c(OC)cc3c1[C@H](C2)N(C)CC3 | -77.3% (active) and 18.9% (inactive) |
| CC(CCC(=O)O)[C@H]1CCC2C3C(=O)C[C@@H]4CC(=O)CC[C@]4(C)C3CC(=O)[C@@]21C (some centres undefined) | 4.28% (inactive) and -3.38% (inactive) |
| Cl/C(=C\n1cncn1)c1ccc(Cl)cc1Cl | -11.5% (inactive) |
| O=C(Nc1cccc(Cl)c1)Nc1ncc(CCNc2ncnc3ccsc23)s1 | -92.1% (active) |
| CCS(=O)(=O)N(C)[C@H]1c2cc(C#N)ccc2OC(C)(C)[C@@H]1O (racemic) | 9.6% (inactive) |
| CCCCOC(=O)c1cc2c(cn1)[nH]c1ccccc12 | 42.7% (inactive) and 253% (inactive) |
| Oc1ccc2c(c1)OCC1(O)Cc3cc(O)c(O)cc3C21 (centres undefined) | -0.693% (inactive) |
| CCC(CC)O[C@@H]1C=C(C(=O)O)C[C@H](N)[C@H]1NC(C)=O | 3.98% (inactive) |
| COc1ccnc2[nH]cc(C(=O)C(=O)N3CCN(C(=O)c4ccccc4)C[C@H]3C)c12 | 5.24% (inactive) |
| CS(=O)(=O)Oc1ccc2c(NC(N)=O)c(C(=O)c3ccc(Cl)cc3Cl)oc2c1 | 6% (inactive) and -81.6% (active) |
| C=C1/C(=C/C=C2\CCC[C@]3(C)[C@@H]([C@H](C)/C=C/[C@@H](C)C(C)C)CC[C@@H]23)C[C@@H](O)C[C@@H]1O | -75% (active) |
| Nc1nc(Cl)nc2c1ncn2[C@@H]1O[C@H](CO)[C@@H](O)[C@@H]1F | -81.3% (active) |
| Ac-PHSCN-NH2 | 12.4% (inactive) |
| O=C1CC2(CCCC2)CC(=O)N1CCCCNCC1COc2ccccc2O1 (centres undefined) | 21% (inactive) and 7.16% (inactive) |
| Cc1ccccc1-c1cc(N2CCN(C)CC2)ncc1N(C)C(=O)C(C)(C)c1cc(C(F)(F)F)cc(C(F)(F)F)c1 | -80.1% (active) |
| COc1cc(/C=C/C(=O)O[C@H]2CC[C@]34CC35CC[C@]3(C)[C@@H](C(C)CCC=C(C)C)CC[C@@]3(C)C5CCC4C2(C)C)ccc1O (some centres undefined) | 9.65% (inactive) |
| CS(=O)(=O)CCNCc1ccc(-c2ccc3ncnc(Nc4ccc(OCc5cccc(F)c5)c(Cl)c4)c3c2)o1 | -64.5% (inactive) and -82.3% (active) |

| Molecule | activity change, negative = inhibition |
| --- | --- |
| C=C[C@@H](C1=CC(=O)C(OC)=C(OC)C1=O)c1ccccc1 | -1.89% (inactive) |
| CC(=O)OCC(=O)[C@H]1CC[C@H]2[C@@H]3CCC4=CC(=O)CC[C@]4(C)[C@H]3CC[C@]12C | -73.9% (active) and -75.9% (active) |
| COc1ccc2oc(-c3ccccc3OC)cc(=O)c2c1 | 44.1% (inactive) |
| N[C@H](Cc1cc(I)c(Oc2ccc(O)c(I)c2)c(I)c1)C(=O)O | 2.18% (inactive) and -1.07% (inactive) |
| O=C(CCCS)NC1CCN(C(=O)COc2ccc(Cl)cc2Cl)CC1 | -3% (inactive) |
| Nc1[nH]nc2nc3ccccc3nc12 | 19.2% (inactive) |
| O=c1c(O)c(-c2ccccc2)oc2cc(O)ccc12 | 31.5% (inactive) |
| CCCCNc1ncc(-c2ccc(CN3CCOCC3)cn2)c(NC2CCC(O)CC2)n1 (centres undefined) | -67.2% (inactive) |
| CC1(C)CC[C@]2(C(=O)O)CC[C@]3(C)C(=CCC4[C@@]5(C)CC[C@H](O)[C@@](C)(CO)C5CC[C@]43C)C2C1 (some centres undefined) | 4.93% (inactive) |
| Cc1nc2sccn2c(=O)c1CCN1CCC(=C(c2ccc(F)cc2)c2ccc(F)cc2)CC1 | -60.2% (inactive) and 18.5% (inactive) |
| O=C(O)CN1C(=O)c2cccc3cccc(c23)C1=O | 4.44% (inactive) and 1.05% (inactive) |
| N#Cc1ccc(NCCNCC(=O)N2CCC[C@H]2C#N)nc1 | -0.604% (inactive) |
| C=C1CC[C@H](O)C/C1=C/C=C1\CCC[C@]2(C)[C@@H]([C@H](C)CCCC(C)C)CC[C@@H]12 | -78.3% (active) |
| c1ncc(CC2CCNCC2)[nH]1 | 9.05% (inactive) and 12.6% (inactive) |
| CC(=O)N[C@H]1[C@H]([C@H](O)[C@H](O)CO)O[C@](O)(C(=O)O)C[C@@H]1O | 19.2% (inactive) |
| CC1=C2C(O)C(=O)OC3CC4C(C)(C)C(=O)C=C[C@]4(C)C(CC1)[C@]23C (some centres undefined) | 9.55% (inactive) |
| N#Cc1ccc(C(c2ccc(C#N)cc2)n2cncn2)cc1 | 0.399% (inactive) |
| COc1cc2c(cc1OC)[C@@H]1C(=O)c3ccc4c(c3O[C@@H]1CO2)C=CC(C)(C)O4 | -20.6% (inactive) |
| Clc1ccc(C(Cn2ccnc2)OCc2c(Cl)cccc2Cl)c(Cl)c1 (centres undefined) | -52.5% (inactive) |
| CC(C)C[C@H](NC(=O)[C@@H](O)[C@H](N)Cc1ccccc1)C(=O)O | -0.518% (inactive) and 15% (inactive) |
| Nc1nc2c(sc(=O)n2[C@@H]2O[C@H](CO)[C@@H](O)[C@H]2O)c(=O)[nH]1 | -8.34% (inactive) |
| CCCCCCCC/C=C/CCCCCCCC(=O)NC(CO)Cc1ccc(O)cc1 (centres undefined) | 6.19% (inactive) |
| C=CC1CN2CCC1CC2[C@@H](O)c1ccnc2ccc(OC)cc12 (some centres undefined) | 21.1% (inactive) |

| Molecule | activity change, negative = inhibition |
| --- | --- |
| CC1OC(OCC2OC(Oc3c(-c4ccc(O)c(O)c4)oc4cc(O)cc(O)c4c3=O)C(O)C(O)C2O)C(O)C(O)C1O (centres undefined) | -9.9% (inactive) |
| CC[C@@H](C(=O)[C@@H](C)[C@@H](O)[C@H](C)[C@@H]1O[C@@H]([C@@H](CC)C(=O)O)CC[C@@H]1C)[C@H]1OC2(C=C[C@@H](O)[C@]3(CC[C@@](C)(C4CC[C@](O)(CC)[C@H](C)O4)O3)O2)[C@H](C)C[C@@H]1C (some centres undefined) | -90.6% (active) |
| Cc1cccc(Nc2nc(-c3ccncc3)cs2)c1 | 107% (inactive) |
| COP(=O)(OC)OC(c1ccc(Cl)cc1)P(=O)(OC)OC (centres undefined) | 5.14% (inactive) and 12.1% (inactive) |
| C[C@@H]1CC[C@H]2[C@@H](C)C(O)O[C@@H]3O[C@]4(C)CC[C@@H]1[C@]32OO4 (some centres undefined) | -85.4% (active) |
| O=C(O)[C@@H]1C[C@H]2C[C@@H](CCc3nn[nH]n3)CC[C@H]2CN1 | 15.6% (inactive) |
| C[C@@]1(O)[C@H](O)[C@@H](CO)O[C@H]1n1cnc2c(NC3CCCC3)nc(Cl)nc21 | 14.8% (inactive) |
| C[C@]12CCC(=O)C=C1[C@@H]1C[C@@H]1[C@H]1[C@@H]3[C@@H]4C[C@@H]4[C@@]4(CCC(=O)O4)[C@@]3(C)CC[C@@H]12 | -75.7% (active) and -36.5% (inactive) |
| Oc1c(Cl)cc(Cl)cc1Sc1cc(Cl)cc(Cl)c1O | -82.5% (active) and -6.64% (inactive) |
| CC1(COc2ccc3c(c2)ncn3-c2ccc3cccc(N4CCC(N)CC4)c3n2)COC1 | -73.4% (active) |
| CCc1c(Cl)c(O)c(Cl)c(O)c1C(=O)O[C@H]1[C@H](O)[C@H](OC)[C@H](OCC2=C/C=C/C[C@H](O)/C(C)=C\[C@H](CC)[C@H](O[C@@H]3OC(C)(C)[C@@H](OC(=O)C(C)C)[C@H](O)[C@H]3O)/C(C)=C\C(C)=C\C[C@H]([C@@H](C)O)OC2=O)O[C@@H]1C | 16.6% (inactive) |
| CN1CCc2cc3c(cc2C(=O)Cc2ccc4c(c2C1)OCO4)OCO3 | 7.67% (inactive) |
| CC(O)C1C(=O)N2C(C(=O)O)=C(C3CCCO3)SC12 (centres undefined) | 5.92% (inactive) |
| CNC(=O)c1nn(C)c2c1C(C)(C)Cc1cnc(Nc3ccc(N4CCN(C)CC4)cc3)nc1-2 | -73.5% (active) |
| CCC1(c2ncc[nH]2)Cc2ccccc2O1 (centres undefined) | 15% (inactive) and -0.683% (inactive) |
| Clc1ccc(C(Cn2ccnc2)OCc2ccc(Sc3ccccc3)cc2)c(Cl)c1 (centres undefined) | -73.4% (active) |
| CC(NCCc1ccc(O)cc1)C(O)c1ccc(O)cc1 (centres undefined) | 1.92% (inactive) and 4.83% (inactive) |
| CO[C@H]1C=CO[C@@]2(C)Oc3c(C)c(O)c4c(O)c(c5c(nc6cc(C)ccn65)c4c3C2=O)NC(=O)/C(C)=C\C=C[C@H](C)[C@H](O)[C@@H](C)[C@@H](O)[C@@H](C)[C@H](OC(C)=O)[C@@H]1C | -17.3% (inactive) |
| N#C/C(=C/c1ccc(O)c(O)c1)C(=O)NCc1ccccc1 | 27.2% (inactive) |
| CC(C)ON([C@@H](C(=O)NO)C(C)C)S(=O)(=O)c1ccc(-c2ccccc2)cc1 | -87.2% (active) |
| COc1cc2c(cc1OC)C(=O)OC2 | -0.409% (inactive) |
| CC(C)c1cc(C(=O)N2Cc3ccc(CN4CCN(C)CC4)cc3C2)c(O)cc1O | -63.5% (inactive) |
| CC(=O)Nc1ccccc1 | 7.35% (inactive) and 14.6% (inactive) |
